# Experimental data taken from PubChem BioAssay.
# Calls of active or inactive are those of the source.
# Columns and labels:
# [1] = optical density shifts of acrAB sulA E. coli – strain DRC41, OD650, 48 h, E. coli filamentation inducer project, primary screen (AID 1152); conditions: higher = more signal, called active from +8 up or from −8 down;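 further: E. coli MC1000 strain DRC41 lacking acrAB efflux pump and sulA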
# [2] = probe aLefty1 binding on compound microarray – biochemical, small-molecule microarray, 635/667 nm fluorescence, primary screen (AID 1153); conditions: higher = more signal;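 further: score merges spot fluorescence with signal-to-noise ratio from the scanned slide images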
# [3] = plasmodial surface anion channel blockers, osmotic lysis – cell-based, P. falciparum Indochina, OD700, 1 h, primary screen (AID 1154); conditions: P. falciparum Indochina infected RBC osmotic lysis, higher = more signal, called active from +8 up or from −8 down
# [4] = plasmodial surface anion channel blockers, osmotic lysis – cell-based, P. falciparum Indochina, OD700, 2 h, primary screen (AID 1155);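 further: lysis reports solute entry through the parasite surface anion channel PSAC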; conditions: P. falciparum Indochina infected erythrocytes, higher = more signal, called active from +8 up or from −8 down
# [5] = changes in parasitized red cell lysis, either direction – P. falciparum Indochina, OD700, 3 h, PSAC antagonist project, primary screen (AID 1156); conditions: P. falciparum-infected erythrocytes, osmotic lysis, higher = more signal, called active from +8 up or from −8 down
# [6] = plasmodial surface anion channel blockers, osmotic lysis – cell-based, P. falciparum Indochina, OD700, 18 h, primary screen (AID 1157); conditions: P. falciparum Indochina infected erythrocytes, osmotic lysis OD700, 18 h; higher = more signal, called active from +8 up or from −8 down
# [7] = S6 kinase pathway phospho-S6 level changes – cell-based, A549, cytoblot, luminescence, serum-stimulated, primary screen (AID 1158); conditions: 5 h, higher = more signal;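 further: serum-stimulated A549 lung adenocarcinoma cells; signal is phosphorylated S6 detected by cytoblot immunostaining with HRP secondary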
# [8] = biological target: NADPH oxidase 2 (Homo sapiens) (UniProt P04839); experiment: compounds shifting NOX2 Amplex Red fluorescence – cell-based, HEK293-NOX2, PMA-stimulated, NOX inhibitor project, primary screen (AID 1159); conditions: 45 min, higher = more signal, called active from +8 up or from −8 down; further: test concentration not given here
# [9] = biological target: NADPH oxidase 4 (Homo sapiens) (UniProt Q9NPH5); experiment: compounds shifting NOX4 Amplex Red fluorescence – cell-based, HEK293-NOX4, tetracycline-induced, NOX inhibitor project, primary screen (AID 1160); conditions: HEK293-NOX4, Amplex Red H2O2 fluorescence, 45 min; higher = more signal, called active from +8 up or from −8 down
# [10] = biological target: NADPH oxidase 5 (Homo sapiens) (UniProt Q96PH1); experiment: compounds shifting NOX5 Amplex Red fluorescence – cell-based, HEK293-NOX5, NOX inhibitor project, primary screen (AID 1161); conditions: HEK293-NOX5, ionomycin, 45 min, higher = more signal
# [11] = compound effects on lung adenocarcinoma cell viability – A549, calcein-AM fluorescence, 48 h, basal, profiling panel (AID 1162); conditions: higher = more signal; further: test concentration not given here
# [12] = compound effects on differentiated 3T3-L1 adipocyte viability – cell-based, 3T3-L1 adipocytes, calcein-AM fluorescence, 48 h, basal, profiling panel (AID 1163); conditions: 3T3-L1 adipocytes viability, higher = more signal; further: test concentration not given here
# [13] = compound effects on hepatocellular carcinoma cell viability – HepG2, calcein-AM fluorescence, 48 h, basal, profiling panel (AID 1164); conditions: higher = more signal; further: test concentration not given here
# [14] = compound effects on multiple myeloma cell viability – MM1S, calcein-AM fluorescence, 48 h, basal, profiling panel (AID 1165); conditions: higher = more signal; further: test concentration not given here
# [15] = calcein-AM signal in unstimulated myeloma cells – cell-based, calcein-AM fluorescence, 48 h, PK04 Diversity Set, profiling panel (AID 1166); conditions: RPMI8226 myeloma viability, higher = more signal;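 further: cells grown under basal conditions without added stimulus; test concentration not given here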
# [16] = JC-1 mitochondrial signal, unstimulated HepG2 cells – cell-based, JC-1 fluorescence, 24 h, 100 nL compound, profiling panel (AID 1167); conditions: HepG2 mitochondrial potential, higher = more signal; further: test concentration not given here
# [17] = JC-1 mitochondrial signal, unstimulated adipocytes – cell-based, JC-1 fluorescence, 3T3-L1 adipocytes, 24 h, 100 nL compound, profiling panel (AID 1168); conditions: JC-1 mitochondrial fluorescence, higher = more signal, called active from +8 up or from −8 down; further: test concentration not given here
# [18] = JC-1 mitochondrial signal, unstimulated myeloma cells – cell-based, JC-1 fluorescence, RPMI8226, 24 h, 100 nL compound, profiling panel (AID 1169); conditions: JC-1 mitochondrial potential fluorescence, higher = more signal; further: test concentration not given here
# [19] = JC-1 mitochondrial signal, unstimulated MM1S myeloma – cell-based, JC-1 fluorescence, 24 h, 100 nL compound, profiling panel (AID 1170); conditions: MM1S mitochondrial potential, higher = more signal; further: test concentration not given here
# [20] = resazurin metabolic signal in A549 cells – cell-based, resazurin fluorescence, 24 h, PK04 Diversity Set, profiling panel (AID 1171); conditions: A549 viability, higher = more signal, called active from +8 up or from −8 down; further: test concentration not given here
# Chain of NADPH oxidase 2 (Homo sapiens) (P04839 whole entry, looked up): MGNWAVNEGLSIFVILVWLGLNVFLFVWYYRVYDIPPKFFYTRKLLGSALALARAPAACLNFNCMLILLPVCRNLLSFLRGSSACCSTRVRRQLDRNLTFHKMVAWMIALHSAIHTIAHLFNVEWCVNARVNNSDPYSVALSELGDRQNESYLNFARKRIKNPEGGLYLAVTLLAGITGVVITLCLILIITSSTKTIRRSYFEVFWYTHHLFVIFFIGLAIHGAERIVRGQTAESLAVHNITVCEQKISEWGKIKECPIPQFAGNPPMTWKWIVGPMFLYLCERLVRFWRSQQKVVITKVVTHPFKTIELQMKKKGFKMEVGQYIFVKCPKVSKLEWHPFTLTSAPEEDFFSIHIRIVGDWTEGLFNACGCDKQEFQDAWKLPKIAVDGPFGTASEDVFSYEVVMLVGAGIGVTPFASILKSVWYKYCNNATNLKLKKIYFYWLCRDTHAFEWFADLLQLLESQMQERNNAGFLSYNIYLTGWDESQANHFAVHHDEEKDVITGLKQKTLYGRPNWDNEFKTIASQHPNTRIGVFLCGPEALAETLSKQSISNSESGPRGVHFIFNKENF
# Chain of NADPH oxidase 4 (Homo sapiens) (Q9NPH5 whole entry, looked up): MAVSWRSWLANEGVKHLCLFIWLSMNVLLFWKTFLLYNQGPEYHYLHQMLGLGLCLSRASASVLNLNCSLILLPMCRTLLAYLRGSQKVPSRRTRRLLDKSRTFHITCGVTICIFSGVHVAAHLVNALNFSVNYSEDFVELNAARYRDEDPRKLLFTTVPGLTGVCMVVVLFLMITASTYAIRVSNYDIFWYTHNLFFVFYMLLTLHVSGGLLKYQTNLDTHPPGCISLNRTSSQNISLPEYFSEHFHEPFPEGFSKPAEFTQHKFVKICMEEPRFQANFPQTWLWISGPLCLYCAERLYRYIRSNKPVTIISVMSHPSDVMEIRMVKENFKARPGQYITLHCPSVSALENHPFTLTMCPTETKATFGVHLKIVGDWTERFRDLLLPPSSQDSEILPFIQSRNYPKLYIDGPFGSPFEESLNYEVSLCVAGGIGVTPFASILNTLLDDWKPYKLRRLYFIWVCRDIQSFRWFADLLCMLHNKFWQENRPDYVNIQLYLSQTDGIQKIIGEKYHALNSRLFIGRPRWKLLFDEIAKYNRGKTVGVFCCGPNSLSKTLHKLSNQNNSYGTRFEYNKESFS
# Chain of NADPH oxidase 5 (Homo sapiens) (Q96PH1 whole entry, looked up): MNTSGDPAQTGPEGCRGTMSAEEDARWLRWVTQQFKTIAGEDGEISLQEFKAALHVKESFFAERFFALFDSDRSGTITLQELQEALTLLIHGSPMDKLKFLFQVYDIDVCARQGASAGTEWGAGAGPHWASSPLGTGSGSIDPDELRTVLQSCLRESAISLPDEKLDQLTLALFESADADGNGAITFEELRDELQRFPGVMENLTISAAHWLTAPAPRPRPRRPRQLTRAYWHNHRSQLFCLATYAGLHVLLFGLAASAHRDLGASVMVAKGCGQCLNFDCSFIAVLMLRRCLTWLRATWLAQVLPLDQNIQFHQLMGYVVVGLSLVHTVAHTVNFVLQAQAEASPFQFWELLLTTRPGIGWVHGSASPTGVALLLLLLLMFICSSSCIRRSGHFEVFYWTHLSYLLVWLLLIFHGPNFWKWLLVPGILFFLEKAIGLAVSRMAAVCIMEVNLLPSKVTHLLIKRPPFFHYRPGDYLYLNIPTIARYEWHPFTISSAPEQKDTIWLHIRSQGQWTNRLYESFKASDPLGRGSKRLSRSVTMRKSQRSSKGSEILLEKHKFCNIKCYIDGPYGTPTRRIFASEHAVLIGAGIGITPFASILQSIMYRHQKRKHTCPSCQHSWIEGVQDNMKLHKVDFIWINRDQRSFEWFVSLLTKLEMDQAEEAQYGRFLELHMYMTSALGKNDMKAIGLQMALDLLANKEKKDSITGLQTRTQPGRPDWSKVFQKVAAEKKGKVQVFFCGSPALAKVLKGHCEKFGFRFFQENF
Compound,z-score [1],composite z-score [2],z-score [3],z-score [4],z-score [5],z-score [6],z-score [7],z-score [8],z-score [9],z-score [10],z-score [11],z-score [12],z-score [13],z-score [14],z-score [15],z-score [16],z-score [17],z-score [18],z-score [19],z-score [20]
O=C1C[C@]2(c3ccc([N+](=O)[O-])cc3)C(=O)N(Cc3ccccc3)c3cc(CO)ccc3[C@H]2N1CC12CC3CC(CC(C3)C1)C2,-0.06 (inactive),-0.678,0.556 (inactive),0.37 (inactive),-0.401 (inactive),0.23 (inactive),-0.218,0.135 (inactive),0.256 (inactive),0.664,0.376,-1.02,1.51,0.397,0.329,-0.821,0.286 (inactive),0.589,-1.02,-0.849 (inactive)
CC(C)OC(=O)CC(=O)CC(O)c1cccc(C#N)c1 (stereo not given),1.27 (inactive),0.273,1.65 (inactive),-0.261 (inactive),-1.36 (inactive),-1.2 (inactive),1.29,0.247 (inactive),0.89 (inactive),-0.0191,1.59,0.136,0.886,0.387,0.518,0.575,0.837 (inactive),0.105,-1.56,0.481 (inactive)
C=C(/C(=C/C[C@@H](OC(=O)c1ccncc1)c1ccccc1OCCO)c1cc(C(=O)OC)ccc1OC)C(C)C,0.548 (inactive),-0.204,23.6 (active),7.36 (inactive),4.04 (inactive),1.44 (inactive),1.12,-0.295 (inactive),-1.04 (inactive),-1.63,1.36,0.38,0.92,-3.25,-2.11,2.74,-0.158 (inactive),0.00511,-1.71,-0.108 (inactive)
C=CCOC(=O)[C@H]1[C@@H]2C(=O)O[C@@H](c3ccccc3)[C@@H](c3ccccc3)N2[C@@H](c2ccc(OCCOC(=O)[C@H]3C[C@H]4C(=O)N[C@@H](Cc5ccccc5)C(=O)N4[C@H]3c3ccc(O)cc3)cc2)[C@]12C(=O)Nc1ccc(I)cc12,-0.783 (inactive),-0.0162,4.04 (inactive),2.09 (inactive),0.28 (inactive),1.06 (inactive),-0.481,2.07 (inactive),1.18 (inactive),2.35,-0.7,0.664,1.16,0.0161,-0.321,0.408,-0.118 (inactive),-0.59,-1.04,-0.0968 (inactive)
CC=CC(O)C1C=CC2C(=O)N(c3ccccc3)C(=O)C2N1Nc1ccc([N+](=O)[O-])cc1 (stereo not given),-1 (inactive),0.0378,8.61 (active),1.61 (inactive),0.457 (inactive),0.876 (inactive),-0.701,-0.095 (inactive),-1.91 (inactive),-0.909,-0.972,-1.3,0.196,0.459,0.471,-0.653,0.207 (inactive),0.592,-1.01,-0.0977 (inactive)
C=CCOC(=O)[C@@H]1[C@H]2C(=O)O[C@H](c3ccccc3)[C@H](c3ccccc3)N2[C@H](c2ccc(OCCOC(=O)[C@H]3C[C@H]4C(=O)N[C@@H](CCCCNC(C)=O)C(=O)N4[C@H]3c3cccc(OCCO)c3)cc2)[C@@]12C(=O)Nc1ccc(I)cc12,-0.04 (inactive),-0.0358,3.68 (inactive),1.73 (inactive),0.309 (inactive),1.16 (inactive),-0.479,1.62 (inactive),0.898 (inactive),1.86,-0.596,0.159,0.821,-0.387,-0.0069,-0.742,0.605 (inactive),-0.517,-0.864,0.304 (inactive)
CCOC(=CC(=O)OC)CC(O)c1cccc(Cl)c1 (stereo not given),1.04 (inactive),-0.494,4.33 (inactive),0.101 (inactive),0.898 (inactive),-1.72 (inactive),0.979,0.112 (inactive),-0.513 (inactive),-0.131,0.738,0.342,-0.0117,0.221,-1.15,0.363,0.0253 (inactive),-0.0603,-0.69,0.0735 (inactive)
COc1ccc(C(O)C2C=CC3C(=O)N(C)C(=O)C3N2N2CCCCC2)cc1 (stereo not given),-0.625 (inactive),0.381,1.41 (inactive),1.36 (inactive),-0.138 (inactive),1.25 (inactive),-0.734,-0.378 (inactive),-0.744 (inactive),-0.369,-0.972,0.0526,0.133,-0.207,-0.0882,-0.49,0.0216 (inactive),-0.176,0.188,0.014 (inactive)
Cc1ccc(S[C@]2(C(=O)NCc3ccccc3)CC(=O)N(C(C)C)[C@@H]2c2ccc(CO)cc2I)cc1,0.0841 (inactive),0.33,5.42 (inactive),1.19 (inactive),0.121 (inactive),0.301 (inactive),0.0741,2.05 (inactive),-1.1 (inactive),-0.199,-0.897,0.152,-0.274,-2.35,-3.15,-0.0692,-0.371 (inactive),-0.592,-1.12,1.65 (inactive)
O=C1C2C=CC(C(O)c3cc(C(F)(F)F)cc(C(F)(F)F)c3)N(Nc3ccc([N+](=O)[O-])cc3)C2C(=O)N1c1ccccc1 (stereo not given),-1.58 (inactive),0.361,6.16 (inactive),2.01 (inactive),-6.7 (inactive),1.24 (inactive),-0.431,-0.378 (inactive),-2.65 (inactive),-1.68,-1.61,0.294,-3.51,-2.62,-4.06,-0.982,-0.699 (inactive),-1.03,-1.99,-0.0362 (inactive)
CN1C(=O)C2C=CC(C(O)Cc3ccccc3)N(N(c3ccccc3)c3ccccc3)C2C1=O (stereo not given),-1.29 (inactive),0.137,1.15 (inactive),1.09 (inactive),0.449 (inactive),0.679 (inactive),-1.07,-0.0622 (inactive),-0.198 (inactive),0.158,1.02,-1.5,1.35,-0.64,0.0338,1.37,-0.833 (inactive),0.257,-0.871,-0.69 (inactive)
O=C1OCC=C[C@H]2OC34C=CCN(c5ccc(Cl)cc5)C(=O)[C@H]3N(CCCCCO)C(=O)[C@@H]4[C@@H]12 (stereo not given in full),0.553 (inactive),0.0927,2.47 (inactive),0.622 (inactive),0.871 (inactive),0.502 (inactive),-0.646,1.95 (inactive),0.525 (inactive),2.87,-0.746,0.699,-0.231,0.733,0.707,-0.26,0.37 (inactive),0.536,1.35,-0.283 (inactive)
CCOC(=O)C[C@H]1[C@H](OC(=O)c2ccc(C(=O)c3ccccc3)cc2)[C@@H](NC(=O)c2ccc3ccccc3c2)c2cc(OCCCO)ccc2N1C(=O)c1ccccc1,-0.558 (inactive),-0.0134,0.137 (inactive),-0.0012 (inactive),-0.97 (inactive),0.189 (inactive),-0.357,0.311 (inactive),0.945 (inactive),1.06,-0.0566,0.202,-0.458,0.0736,-0.602,-0.245,-1.1 (inactive),0.314,0.184,-0.412 (inactive)
C[C@]1(C(=O)O)c2ccccc2C(=O)N(Cc2ccccc2)[C@H]1c1ccc(CO)cc1,0.576 (inactive),-0.147,3.5 (inactive),0.52 (inactive),1.06 (inactive),0.548 (inactive),-0.0555,0.67 (inactive),0.917 (inactive),0.42,0.277,0.504,0.67,0.132,0.0631,1.33,0.114 (inactive),-0.768,0.161,1.08 (inactive)
COC(=O)[C@@]1(Cc2ccccc2)[C@H]2c3cc(C(=O)N4CCCC4)n(Cc4ccsc4Br)c3C[C@H]2CN1C(=O)c1ccccc1,-1.82 (inactive),0.451,7 (inactive),1.07 (inactive),1.04 (inactive),1.03 (inactive),-0.215,0.0188 (inactive),0.707 (inactive),-2.92,-0.991,0.213,-0.248,-1.54,-3.59,1.6,-0.205 (inactive),-0.804,-1.23,-0.9 (inactive)
NC(=O)NCC#Cc1ccc2c(c1)[C@]1(C(=O)N2)[C@H](C(=O)O)[C@H]2C(=O)O[C@H](c3ccccc3)[C@H](c3ccccc3)N2[C@@H]1c1ccccc1OCCO,3.32 (inactive),0.73,-1.21 (inactive),-1.81 (inactive),-3.99 (inactive),-2.67 (inactive),2.78,2.1 (inactive),0.786 (inactive),-0.188,0.789,1.03,0.728,1.33,1.35,-0.867,-0.377 (inactive),-0.0612,0.997,0.877 (inactive)
COc1cc2c(cc1OC)CN(C(=O)[C@@H]1[C@H]3C(=O)O[C@H](c4ccccc4)[C@H](c4ccccc4)N3[C@H](c3ccccc3OCCO)[C@@]13C(=O)Nc1ccc(C#CC4(O)CCCCCC4)cc13)CC2,2.01 (inactive),-0.2,3.46 (inactive),2.47 (inactive),1.26 (inactive),2.21 (inactive),0.454,1.73 (inactive),0.934 (inactive),2.25,0.74,-0.277,0.711,-0.292,-1.88,-0.612,1.3 (inactive),-0.792,-1.31,-0.373 (inactive)
